# From article PMC5540273 (PLoS ONE, 2017)
# Tests used:
# Conditions in all cases: concentration: 1 μM, replicates: in singlicate; n = 1
# NIM1 = test system: T1, NIM1
# T1 construct: gene MGC42105
# NLK = test system: NLK
# OSR1 = test system: T2, OSR1
# T2 construct: gene OXSR1
# PAK1 = test system: PAK1
# PAK2 = test system: PAK2
# PAK3 = test system: PAK3
# PAK4 = test system: PAK4
# PAK6 = test system: PAK6
# PAK7 = test system: PAK7
# PCTK1 = test system: T3, PCTK1
# T3 construct: gene CDK16
# PCTK2 = test system: T4, PCTK2
# T4 construct: gene CDK17
# PCTK3 = test system: T5, PCTK3
# T5 construct: gene CDK18
# PDGFRA = test system: PDGFRA
# PDGFRB = test system: PDGFRB
# PDPK1 = test system: PDPK1
# PFTAIRE2 = test system: PFTAIRE2
# PFTK1 = test system: T6, PFTK1
# T6 construct: gene CDK14
# PHKG1 = test system: PHKG1
# PHKG2 = test system: PHKG2
# PIK3C2B = test system: PIK3C2B
# 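Further: KINOMEscan kinase panel screen.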
compound,measurement,setting,value
CC(C)(C)c1ccc(C(=O)Nc2cn3cc(-n4ccnc4)ccc3n2)cc1,%Inh,NIM1,3%
same,%Inh,NLK,0%
same,%Inh,OSR1,0%
same,%Inh,PAK1,30%
same,%Inh,PAK2,42%
same,%Inh,PAK3,20%
same,%Inh,PAK4,10%
same,%Inh,PAK6,6%
same,%Inh,PAK7,0%
same,%Inh,PCTK1,6%
same,%Inh,PCTK2,14%
same,%Inh,PCTK3,0%
same,%Inh,PDGFRA,61%
same,%Inh,PDGFRB,96.9%
same,%Inh,PDPK1,1%
same,%Inh,PFTAIRE2,8%
same,%Inh,PFTK1,10%
same,%Inh,PHKG1,40%
same,%Inh,PHKG2,13%
same,%Inh,PIK3C2B,0%
Nc1ncc(-c2ccc3nccc(-c4ccncc4)c3c2)cc1S(=O)(=O)N1CCCCC1 [GSK1693850],%Inh,NIM1,0%
same,%Inh,NLK,13%
same,%Inh,OSR1,5%
same,%Inh,PAK1,18%
same,%Inh,PAK2,8%
same,%Inh,PAK3,14%
same,%Inh,PAK4,0%
same,%Inh,PAK6,0%
same,%Inh,PAK7,18%
same,%Inh,PCTK1,0%
same,%Inh,PCTK2,26%
same,%Inh,PCTK3,0%
same,%Inh,PDGFRA,0%
same,%Inh,PDGFRB,22%
same,%Inh,PDPK1,0%
same,%Inh,PFTAIRE2,48%
same,%Inh,PFTK1,47%
same,%Inh,PHKG1,0%
same,%Inh,PHKG2,14%
same,%Inh,PIK3C2B,100%
COc1cc(Nc2nccc(N3CCC(NS(=O)(=O)c4ccc(NC(C)=O)cc4)CC3)n2)cc(OC)c1OC [GSK1379825],%Inh,NIM1,16%
same,%Inh,NLK,27%
same,%Inh,OSR1,19%
same,%Inh,PAK1,0%
same,%Inh,PAK2,19%
same,%Inh,PAK3,13%
same,%Inh,PAK4,0%
same,%Inh,PAK6,5%
same,%Inh,PAK7,1%
same,%Inh,PCTK1,14%
same,%Inh,PCTK2,0%
same,%Inh,PCTK3,25%
same,%Inh,PDGFRA,6%
same,%Inh,PDGFRB,90%
same,%Inh,PDPK1,21%
same,%Inh,PFTAIRE2,0%
same,%Inh,PFTK1,5%
same,%Inh,PHKG1,0%
same,%Inh,PHKG2,0%
same,%Inh,PIK3C2B,0%
Cc1ccccc1CC(=O)N1CCc2cc(-c3cn(C)c4ncnc(N)c34)ccc21 [GSK2603346],%Inh,NIM1,3%
same,%Inh,NLK,0%
same,%Inh,OSR1,12%
same,%Inh,PAK1,0%
same,%Inh,PAK2,0%
same,%Inh,PAK3,48%
same,%Inh,PAK4,0%
same,%Inh,PAK6,0%
same,%Inh,PAK7,0%
same,%Inh,PCTK1,0%
same,%Inh,PCTK2,0%
same,%Inh,PCTK3,3%
same,%Inh,PDGFRA,64%
same,%Inh,PDGFRB,99.4%
same,%Inh,PDPK1,67%
same,%Inh,PFTAIRE2,5%
same,%Inh,PFTK1,3%
same,%Inh,PHKG1,0%
same,%Inh,PHKG2,0%
same,%Inh,PIK3C2B,77%
CS(=O)(=O)c1cccc(CNc2nc(Nc3ccc4c(c3)CCC(=O)N4)ncc2C(F)(F)F)c1,%Inh,NIM1,5%
same,%Inh,NLK,0%
same,%Inh,OSR1,0%
same,%Inh,PAK1,0%
same,%Inh,PAK2,0%
same,%Inh,PAK3,0%
same,%Inh,PAK4,0%
same,%Inh,PAK6,0%
same,%Inh,PAK7,0%
same,%Inh,PCTK1,0%
same,%Inh,PCTK2,0%
same,%Inh,PCTK3,4%
same,%Inh,PDGFRA,15%
same,%Inh,PDGFRB,62%
same,%Inh,PDPK1,32%
same,%Inh,PFTAIRE2,14%
same,%Inh,PFTK1,10%
same,%Inh,PHKG1,0%
same,%Inh,PHKG2,3%
same,%Inh,PIK3C2B,0%
Cc1cc(-c2c(-c3ccc(F)cc3)ncn2CCCN2CCOCC2)nc(N)n1 [SB-222517],%Inh,NIM1,0%
same,%Inh,NLK,17%
same,%Inh,OSR1,0%
same,%Inh,PAK1,0%
same,%Inh,PAK2,66%
same,%Inh,PAK3,0%
same,%Inh,PAK4,1%
same,%Inh,PAK6,1%
same,%Inh,PAK7,0%
same,%Inh,PCTK1,0%
same,%Inh,PCTK2,0%
same,%Inh,PCTK3,0%
same,%Inh,PDGFRA,0%
same,%Inh,PDGFRB,16%
same,%Inh,PDPK1,0%
same,%Inh,PFTAIRE2,0%
same,%Inh,PFTK1,0%
same,%Inh,PHKG1,12%
same,%Inh,PHKG2,0%
same,%Inh,PIK3C2B,28%
CN(c1ccc(NC(=O)Nc2cccc(Cl)c2)cc1)c1ccnc(N)n1.Cl [GW830707],%Inh,NIM1,0%
same,%Inh,NLK,4%
same,%Inh,OSR1,0%
same,%Inh,PAK1,5%
same,%Inh,PAK2,34%
same,%Inh,PAK3,6%
same,%Inh,PAK4,1%
same,%Inh,PAK6,7%
same,%Inh,PAK7,0%
same,%Inh,PCTK1,0%
same,%Inh,PCTK2,0%
same,%Inh,PCTK3,10%
same,%Inh,PDGFRA,97.5%
same,%Inh,PDGFRB,100%
same,%Inh,PDPK1,20%
same,%Inh,PFTAIRE2,1%
same,%Inh,PFTK1,15%
same,%Inh,PHKG1,23%
same,%Inh,PHKG2,0%
same,%Inh,PIK3C2B,0%
COC(=O)Nc1nc2cc(Oc3ccc(NC(=O)Nc4cccc(SC)c4)cc3)ccc2[nH]1.Cl [GW697999],%Inh,NIM1,32%
same,%Inh,NLK,0%
same,%Inh,OSR1,15%
same,%Inh,PAK1,0%
same,%Inh,PAK2,0%
same,%Inh,PAK3,29%
same,%Inh,PAK4,0%
same,%Inh,PAK6,0%
same,%Inh,PAK7,0%
same,%Inh,PCTK1,3%
same,%Inh,PCTK2,6%
same,%Inh,PCTK3,26%
same,%Inh,PDGFRA,99.4%
same,%Inh,PDGFRB,100%
same,%Inh,PDPK1,0%
same,%Inh,PFTAIRE2,15%
same,%Inh,PFTK1,20%
same,%Inh,PHKG1,3%
same,%Inh,PHKG2,34%
same,%Inh,PIK3C2B,0%
CN(c1ccc(NC(=O)N2CCN(CCCN3CCOCC3)CC2)cc1)c1ccnc(Nc2ccc(CS(C)(=O)=O)cc2)n1.Cl [GW830899],%Inh,NIM1,0%
same,%Inh,NLK,0%
same,%Inh,OSR1,0%
same,%Inh,PAK1,0%
same,%Inh,PAK2,0%
same,%Inh,PAK3,0%
same,%Inh,PAK4,0%
same,%Inh,PAK6,25%
same,%Inh,PAK7,2%
same,%Inh,PCTK1,0%
same,%Inh,PCTK2,10%
same,%Inh,PCTK3,0%
same,%Inh,PDGFRA,73%
same,%Inh,PDGFRB,99.4%
same,%Inh,PDPK1,2%
same,%Inh,PFTAIRE2,14%
same,%Inh,PFTK1,0%
same,%Inh,PHKG1,40%
same,%Inh,PHKG2,0%
same,%Inh,PIK3C2B,0%
CN(C)CCOc1ccc(-c2cc(-c3ccc(Cl)c(O)c3)c(-c3ccncc3)[nH]2)cc1.Cl.Cl [SB-684387],%Inh,NIM1,40%
same,%Inh,NLK,66%
same,%Inh,OSR1,7%
same,%Inh,PAK1,8%
same,%Inh,PAK2,6%
same,%Inh,PAK3,0%
same,%Inh,PAK4,0%
same,%Inh,PAK6,0%
same,%Inh,PAK7,20%
same,%Inh,PCTK1,1%
same,%Inh,PCTK2,13%
same,%Inh,PCTK3,1%
same,%Inh,PDGFRA,12%
same,%Inh,PDGFRB,30%
same,%Inh,PDPK1,0%
same,%Inh,PFTAIRE2,20%
same,%Inh,PFTK1,19%
same,%Inh,PHKG1,0%
same,%Inh,PHKG2,0%
same,%Inh,PIK3C2B,10%
Nc1ncnc2scc(-c3ccc(NC(=O)Cc4cc(F)ccc4F)cc3)c12.O=C(O)C(F)(F)F [SB-731254-M],%Inh,NIM1,0%
same,%Inh,NLK,4%
same,%Inh,OSR1,11%
same,%Inh,PAK1,7%
same,%Inh,PAK2,32%
same,%Inh,PAK3,46%
same,%Inh,PAK4,0%
same,%Inh,PAK6,0%
same,%Inh,PAK7,1%
same,%Inh,PCTK1,2%
same,%Inh,PCTK2,0%
same,%Inh,PCTK3,13%
same,%Inh,PDGFRA,99.5%
same,%Inh,PDGFRB,99.9%
same,%Inh,PDPK1,41%
same,%Inh,PFTAIRE2,0%
same,%Inh,PFTK1,2%
same,%Inh,PHKG1,6%
same,%Inh,PHKG2,16%
same,%Inh,PIK3C2B,22%
CCNC(=O)/C=C/c1n[nH]c2cc(Sc3ccccc3C(=O)NC)ccc12,%Inh,NIM1,2%
same,%Inh,NLK,57%
same,%Inh,OSR1,0%
same,%Inh,PAK1,0%
same,%Inh,PAK2,0%
same,%Inh,PAK3,0%
same,%Inh,PAK4,0%
same,%Inh,PAK6,4%
same,%Inh,PAK7,20%
same,%Inh,PCTK1,7%
same,%Inh,PCTK2,0%
same,%Inh,PCTK3,10%
same,%Inh,PDGFRA,100%
same,%Inh,PDGFRB,99.9%
same,%Inh,PDPK1,6%
same,%Inh,PFTAIRE2,0%
same,%Inh,PFTK1,13%
same,%Inh,PHKG1,14%
same,%Inh,PHKG2,19%
same,%Inh,PIK3C2B,0%
Cc1nn2c(=O)cc(N3CCO[C@H](C)C3)nc2n1Cc1cccc(Cl)c1Cl [GSK2373693],%Inh,NIM1,11%
same,%Inh,NLK,78%
same,%Inh,OSR1,83%
same,%Inh,PAK1,2%
same,%Inh,PAK2,10%
same,%Inh,PAK3,36%
same,%Inh,PAK4,0%
same,%Inh,PAK6,52%
same,%Inh,PAK7,0%
same,%Inh,PCTK1,7%
same,%Inh,PCTK2,0%
same,%Inh,PCTK3,8%
same,%Inh,PDGFRA,1%
same,%Inh,PDGFRB,65%
same,%Inh,PDPK1,0%
same,%Inh,PFTAIRE2,9%
same,%Inh,PFTK1,5%
same,%Inh,PHKG1,0%
same,%Inh,PHKG2,0%
same,%Inh,PIK3C2B,99.4%
COc1cc(Nc2ccnc3cc(-c4ccncc4)ccc23)cc(OC)c1OC.Cl [GW494610],%Inh,NIM1,23%
same,%Inh,NLK,92.8%
same,%Inh,OSR1,100%
same,%Inh,PAK1,0%
same,%Inh,PAK2,0%
same,%Inh,PAK3,0%
same,%Inh,PAK4,0%
same,%Inh,PAK6,0%
same,%Inh,PAK7,0%
same,%Inh,PCTK1,0%
same,%Inh,PCTK2,0%
same,%Inh,PCTK3,0%
same,%Inh,PDGFRA,73%
same,%Inh,PDGFRB,97.2%
same,%Inh,PDPK1,0%
same,%Inh,PFTAIRE2,12%
same,%Inh,PFTK1,0%
same,%Inh,PHKG1,15%
same,%Inh,PHKG2,0%
same,%Inh,PIK3C2B,0%
COc1cccc2c(-c3ccncc3)c(-c3ccc(F)cc3)nn12 [GW468513],%Inh,NIM1,14%
same,%Inh,NLK,86%
same,%Inh,OSR1,7%
same,%Inh,PAK1,0%
same,%Inh,PAK2,10%
same,%Inh,PAK3,61%
same,%Inh,PAK4,0%
same,%Inh,PAK6,0%
same,%Inh,PAK7,0%
same,%Inh,PCTK1,0%
same,%Inh,PCTK2,11%
same,%Inh,PCTK3,0%
same,%Inh,PDGFRA,0%
same,%Inh,PDGFRB,21%
same,%Inh,PDPK1,10%
same,%Inh,PFTAIRE2,5%
same,%Inh,PFTK1,0%
same,%Inh,PHKG1,18%
same,%Inh,PHKG2,0%
same,%Inh,PIK3C2B,0%
